In PubChem BioAssay:
Unmarked numbers belong to inactive results. How the calls were made is not given here.

Test system: Aerobactin synthetase IucA (Klebsiella pneumoniae hvKP1)
Experiment: Biochemical IucA enzyme inhibition primary screen of the Spectrum library (AID 1346200);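 further: 100% = wells without compound and 0% = wells lacking enzyme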
Conditions: malachite green pyrophosphate, A620, at 8 µM, active compounds read low

Row | Structure (SMILES) | activity remaining [%]
1 | CN1C2CC(OC(=O)[C@H](CO)c3ccccc3)C[C@H]1[C@H]1OC21 (some centres undefined) | 109
2 | CC(C)=CCc1c2c(c(O)c3c(=O)c(O)c(-c4ccccc4)oc13)C=CC(C)(C)O2 | 110
3 | NC(Cc1ccc(Cl)cc1)C(=O)O (centres undefined) | 108
4 | COC1(C)CCC2OC2(C)CCC2C1CC2(C)C (centres undefined) | 113
5 | CCCCC1(COC(=O)CCC(=O)O)C(=O)N(c2ccccc2)N(c2ccccc2)C1=O | 110
6 | CC1(C)S[C@@H]2[C@H](NC(=O)COc3ccccc3)C(=O)N2[C@H]1C(=O)O | 96.2
7 | c1coc(CNc2ncnc3nc[nH]c23)c1 | 116
8 | CC(C)(C)CC(C)(C)c1ccc(OCCOCC[N+](C)(C)Cc2ccccc2)cc1 | 113
9 | O=C(c1ccc(OCCN2CCCCC2)cc1)c1c(-c2ccc(O)cc2)sc2cc(O)ccc12 | 105
10 | O=c1cc(-c2ccc(O)cc2)oc2cc(O)cc(O)c12 | 113
11 | Cc1cc(O)c2c(c1O)C(=O)c1c(O)cc(C)c(O)c1C2=O | 100
12 | O=S(=O)(O)CCS | 118
13 | Nc1c(Br)cc(Br)cc1CNC1CCC(O)CC1 (centres undefined) | 93.2
14 | CC(C)Oc1ccc2c(=O)cc(-c3ccccc3)oc2c1 | 114
15 | CC(=O)O[C@H]1CCC2(C)C3=C(CCC2C1(C)C)[C@@]1(C)CC[C@@H](C(C)CCC=C(C)C)[C@]1(C)CC3 (some centres undefined) | 109
16 | CC(N)C12CC3CC(CC(C3)C1)C2 (centres undefined) | 115
17 | CC1(C)C2CC[C@]3(C)C(C(=O)C=C4[C@H]5C[C@@](C)(C(=O)O)CC[C@]5(C)CC[C@]43C)[C@@]2(C)CC[C@@H]1O (some centres undefined) | 109
18 | CC12OC(=O)CC3C(C)(C)[C@H](O)C=C[C@]3(C)C1CC[C@]1(C)C2=CC(=O)O[C@H]1c1ccoc1 (some centres undefined) | 118
19 | COc1ccc2c(c1)[C@@]1(C)CCC(=O)C[C@@H]1CC2 | 118
20 | C1CCc2nnnn2CC1 | 112

Row | Structure (SMILES) | activity remaining [%]
21 | CC(C)(C)NC[C@@H](O)COc1nsnc1N1CCOCC1 | 99.4
22 | Cc1cc(=O)[nH]c(=S)[nH]1 | 95.7
23 | O=C1O[C@@H](CO)[C@H](O)[C@@H](O)[C@@H]1O | 113
24 | CC(=O)N[C@@H](CS)C(=O)O | 110
25 | COc1ccc(-c2cc(=O)c3c(O)cc(O[C@H]4O[C@H](CO[C@@H]5O[C@@H](C)[C@H](O)[C@@H](O)[C@H]5O)[C@@H](O)[C@H](O)[C@H]4O)cc3o2)cc1 | 101
26 | CC12CC3CC(C)(C1)CC(N)(C3)C2 | 108
27 | C#C[C@]1(OC(C)=O)CCC2C3CCC4=CC(=O)CC[C@@H]4C3CC[C@@]21C (some centres undefined) | 93
28 | CC(=O)[C@H]1CCC2C3CC=C4C[C@@H](O)CC[C@]4(C)C3CC[C@@]21C (some centres undefined) | 99.4
29 | COC(=O)[C@@]1(C)CCC[C@]2(C)c3ccc(O)c(C(C)C)c3CCC12 (some centres undefined) | 121
30 | CC(C)[C@H](N)C(=O)OCCOCn1cnc2c(=O)[nH]c(N)nc21 | 122
31 | O=C1CCc2cc(OCCCCc3nnnn3C3CCCCC3)ccc2N1 | 117
32 | c1ccc(CN(CC2=NCCN2)c2ccccc2)cc1 | 120
33 | Cc1c(S(=O)(=O)O)oc2c1C(=O)C(=O)c1c-2ccc2c1CCCC2(C)C | 127
34 | Cc1cc(O)cc(C)c1Cl | 94.5
35 | CNC(=O)Oc1ccc2c(c1)[C@]1(C)CCN(C)[C@@H]1N2C | 116
36 | COC1=C(O)C(=O)c2c(cc3oc(C(C)=O)c(O)c3c2O)C1=O | 108
37 | NC[C@H]1O[C@H](O[C@H]2[C@H](O)[C@@H](O[C@H]3O[C@H](CO)[C@@H](O)[C@H](N)[C@H]3O)[C@H](N)C[C@@H]2N)[C@H](N)C[C@@H]1O | 97
38 | CN1C2CCC1CC(OC(c1ccccc1)c1ccccc1)C2 (centres undefined) | 101
39 | O=c1c(O)c(-c2ccc(O)cc2O)oc2cc(O)cc(O)c12 | 96.8
40 | O=C(OC[C@H]1O[C@H](OC(=O)c2cc(O)c(O)c(OC(=O)c3cc(O)c(O)c(O)c3)c2)[C@H](OC(=O)c2cc(O)c(O)c(OC(=O)c3cc(O)c(O)c(O)c3)c2)[C@@H](OC(=O)c2cc(O)c(O)c(OC(=O)c3cc(O)c(O)c(O)c3)c2)[C@@H]1OC(=O)c1cc(O)c(O)c(OC(=O)c2cc(O)c(O)c(O)c2)c1)c1cc(O)c(O)c(OC(=O)c2cc(O)c(O)c(O)c2)c1 | 100

Test system: Aerobactin synthetase IucA (Klebsiella pneumoniae, hypervirulent)
Experiment: IucA enzyme inhibition, biochemical, LOPAC library, absorbance readout (AID 1346212);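 further: 100% = no compound wells and 0% = no enzyme wells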
Conditions: IucA enzyme assay, absorbance (OD) readout; active compounds read low; concentration not given here

Row | Structure (SMILES) | remaining activity [%]
41 | O=C(c1ccc(OCCN2CCCCC2)cc1)c1c(-c2ccc(O)cc2)sc2cc(O)ccc12 | 92
42 | O=c1cc(-c2ccc(O)cc2)oc2cc(O)cc(O)c12 | 107
43 | C1CCc2nnnn2CC1 | 107
44 | CC(=O)N[C@@H](CS)C(=O)O | 108
45 | CC12CC3CC(C)(C1)CC(N)(C3)C2 | 92.7
46 | O=C1CCc2cc(OCCCCc3nnnn3C3CCCCC3)ccc2N1 | 113
47 | CNC(=O)Oc1ccc2c(c1)[C@]1(C)CCN(C)[C@@H]1N2C | 110
48 | CN1C2CCC1CC(OC(c1ccccc1)c1ccccc1)C2 (centres undefined) | 113
49 | O=c1c(O)c(-c2ccc(O)cc2O)oc2cc(O)cc(O)c12 | 122
